Hits are enriched below; roughly 2.3% of the tested compounds scored in any of these assays.
AMA1 RON2 block: qHTS for Inhibitors of AMA1-RON; Towards Development of Antimalarial Drug Lead: Primary Screen; hit rate 0.2% among 360,000; AID 720542, 2013; Potency, µM (series often up to 58.2 µM), without a hit: top-dose activity change, negative = inhibition, hits mostly inhibitors; Plasmodium falciparum AMA1 (3D7) - RON2 peptide interaction; AlphaScreen AMA1-biotinylated RON2 peptide binding;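 note: 0% = vehicle wells and -100% = peptide control; nearly all actives have a fitted effect of over 45% in size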
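AMA1 (3D7) with his tag at 25 nM final met compounds first, then biotinylated RON2 peptide at 25 nM; detection used donor plus acceptor beads, 10 µg/mL apiece, read by AlphaScreen after 30 min at room temperature.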
Lassa entry inh: qHTS for Inhibitors of binding or entry into cells for Lassa Virus; Lassa virus pseudotype entry inhibition, cell reporter; Potency, µM (top dose mostly 37.9 µM), for the others: top-dose activity change, negative = inhibition, most hits filed as inhibitors; hit rate 1.2% among 300,000; calls by dose curve; tested in HEK293 cells; note: nearly all actives have a fitted effect of over 50% in size
AmpC inh detg: qHTS Inhibitors of AmpC Beta-Lactamase (assay with detergent). AmpC hydrolysis of nitrocefin, absorbance 480 nm, 0.01% Triton. Potency, µM (titrated, usually from 114 µM), for inactives: top-dose activity change, negative = inhibition, usual class: inhibitors. hit rate 0.041% among 370,000. AID 485294, 2010;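 note: 0% = no-compound wells and -100% = no-enzyme wells; nearly all actives have a fitted effect of over 25% in size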
Target sequence (P00811 whole entry, looked up): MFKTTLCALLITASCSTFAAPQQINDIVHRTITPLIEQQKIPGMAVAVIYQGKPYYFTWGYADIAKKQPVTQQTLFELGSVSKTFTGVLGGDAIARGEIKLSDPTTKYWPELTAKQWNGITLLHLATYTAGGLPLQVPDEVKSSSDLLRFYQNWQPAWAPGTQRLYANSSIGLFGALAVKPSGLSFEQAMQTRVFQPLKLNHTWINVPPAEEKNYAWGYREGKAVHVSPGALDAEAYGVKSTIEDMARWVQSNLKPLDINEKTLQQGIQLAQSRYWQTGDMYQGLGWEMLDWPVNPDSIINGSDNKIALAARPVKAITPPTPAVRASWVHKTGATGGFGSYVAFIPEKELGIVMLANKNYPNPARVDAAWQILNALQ
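20 mM phosphate pH 7.0 + 0.01% (detergent screen) or 0.0001% Triton X-100; 5.3 nM AmpC reagent; cpd preinc 15 min RT; nitrocefin (800 uM stock) to start; A480 q20 s × 4 min; Activity was normalised to no-enzyme and no-compound control wells.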
AmpC no deterg: qHTS Inhibitors of AmpC Beta-Lactamase (assay without detergent); P00811; AmpC nitrocefin hydrolysis, absorbance 480 nm, 0.0001% Triton; Potency, µM (series often up to 57.1 µM), without a hit: top-dose activity change, negative = inhibition, most hits filed as inhibitors; hit rate 0.52% among 330,000; AID 485341, 2010;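 note: plate controls were no compound for no effect and no enzyme for full effect; nearly all actives have a fitted effect of over 20% in size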
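20 mM phosphate pH 7.0 + 0.01% (detergent screen) or 0.0001% Triton X-100; 5.3 nM AmpC reagent; cpd preinc 15 min RT; nitrocefin (800 uM stock) to start; A480 q20 s × 4 min; Activity was normalised to no-enzyme and no-compound control wells.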
Marburg entry inh: qHTS for inhibitors of binding or entry into cells for Marburg Virus; Marburg virus pseudotyped entry inhibition, cell reporter; Potency, µM (top dose mostly 37.8 µM), inactives show at the top dose activity change, negative = inhibition, actives largely listed as inhibitors; hit rate 1.8% among 300,000; AID 540276, 2011; calls by dose curve; tested in HEK293 cells
Active calls of the source: *; ? = inconclusive; nt = not tested or not shown; [ ] = another dose, or the depositor's remark. Unless noted, calls come from the whole dose curve; as a rule, active = well fitted curve in the direction sought with a large enough effect; inconclusive = small, poorly fitted or top-dose-only effect, or another doubt; inactive = no such curve, though single readings can be large; an effect the other way counts as inactive or inconclusive. Unless noted, % is set by controls: 0 for no effect and ±100 for the full control effect; potency is the fitted concentration of half-maximal effect.

SMILES | AMA1 RON2 block | Lassa entry inh | AmpC inh detg | AmpC no deterg | Marburg entry inh
O=C1/C(=C\c2cc([N+](=O)[O-])ccc2O)SC(=S)N1Cc1ccc(Cl)cc1 | -9.6% | nt | 2.5% | 3.55µM* | nt
O=C1C2=C(C(=O)c3ccccc31)C1O[C@](CCCCN3C(=O)c4ccccc4C3=O)(Cc3c1ccc1ccccc31)O2 | nt | nt | -14.3%[22.9 µM] | -55.9%[11.4 µM] | ?
Cc1cc(C)cc(NC(=O)C(CC(C)C)NC(=O)C2CCCCC2)c1 (stereo not given) | nt | 4.6%[46.1 µM] | 3.3% | nt | 18.7%[46.1 µM]
C=CCOC(=O)N[C@H](c1ccccc1)[C@H](C)C=CCC(=O)OC | nt | nt | nt | nt | 9.3%[14.2 µM]
O=C1C(c2ccccc2)=C(N2CC2)c2ccccc21 | 28.2µM* | 4.2% | ? | -13.2% | 12.4%[46.1 µM]
CCn1c(/C=C/Nc2ccccc2)[n+](CC)c2cc(Cl)c(Cl)cc21 | -9.5% | ? | -6.5% | -24.7% | 12.6µM*
O=C(COc1ccc(CO)cc1)Nc1ccc(F)cc1 | 2.3% | 1.3% | -5.6% | -19.1% | 14.3%
CCN(c1ccccc1)S(=O)(=O)c1cc(NC(=O)Nc2ccccc2C#N)ccc1Cl | -2.8% | -1.7% | ? | 8.91µM* | 15.8%
Cc1cccc(NC2=CC(c3cccc(Br)c3)N(c3cccc(C)c3)C2=O)c1 (stereo not given) | nt | 21.9%[46.1 µM] | 21.8% | nt | 11.0%[46.1 µM]
CC1Cc2ccccc2N1Cc1ccc([N+](=O)[O-])cc1 (stereo not given) | 11.2µM* | -11.4% | -5.5% | -30.7% | -0.6%
COCCNC(=O)c1ccc(C)c(S(=O)(=O)Nc2ccc(C)cc2)c1 | -10.6% | 0.8% | 2.4% | -10.4% | -1.4%
NC(=O)CC1(CC(=O)O)CCCCC1 | -7.4% | ? | 70.8µM* | -31.5% | -10.1%
O=C(Cc1ccc(S(=O)(=O)N2CCCC2)s1)Nc1nc2c(s1)CCCC2 | 4.8% | -25.3% | ? | 14.1µM* | -19.0%
NCC(c1ccccc1)(c1ccccc1)c1ccccc1 | -3.7% | 0.5% | ? | -5.3% | 7.94µM*
COc1ccc(/C=N/NC(=S)Nc2ccccc2)cc1COc1ccc(F)cc1F | 14.8% | 1.64µM* | -3.4% | 17.8µM* | ?
COc1cc([C@@H](NC(=O)C(F)(F)F)C2CCCCC=C2c2ccccc2)cc(OC)c1OC (stereo not given in full) | nt | -12.3%[14.3 µM] | nt | nt | 9.8%[14.2 µM]
N#CC1=C(S)N(c2ccccc2)C(c2ccc(-c3cc(Cl)ccc3Cl)o2)NC1=O (stereo not given) | 19.1% | -10.4% | -15.2% | -54.3% | 23.2%
CCCC(=O)Nc1nc(-c2ccc3c(c2)OCCO3)cs1 | 3.5% | nt | ? | 11.2µM* | nt
O=C(OCC(=O)N1CCN(C(=O)c2ccco2)CC1)c1cc(-c2ccc(Cl)c(Cl)c2Cl)nc2ccccc12 | -9.4% | ? | ? | 18.1% | ?
COc1ccc(OC)c(C2C(C(=O)N3CCCCC3)=C(C)Nc3nc4ccccc4n32)c1 (stereo not given) | nt | 12.7%[46.1 µM] | 2.7% | nt | -12.4%[46.1 µM]
NC(N)=NC(=O)c1nc(Cl)c(N2CCCCCC2)nc1N | -9.3% | ? | ? | -25.4% | 7.08µM*
Cc1ccc2oc(C(=O)N(Cc3ccc(N(C)C)cc3)CC3CCCO3)c(C)c2c1 (stereo not given) | 17.8µM* | -25.9%[46.1 µM] | -1.3% | 82.4% | -26.5%[46.1 µM]
CN1CCN(CCOCCOc2ccc(Br)cc2Cl)CC1 | ? | nt | -3.4% | 2.8% | nt
COc1cc(/C=N/NC(=Nc2ccc(C)cc2)c2nc3ccccc3s2)ccc1O | -13.8% | 13µM* | -4.6% | 4.1% | ?
O=C(Nc1nc(-c2ccccc2)cs1)c1ccccc1NS(=O)(=O)c1ccc(F)cc1 | -18.2% | 3.66µM* | 1.8% | -23.5% | ?
Cn1c(COc2ccccc2O)[n+](C)c2ccccc21 | 1.2% | nt | -2.1% | -12.3% | nt
CC(C)C1CC(CCN)(c2ccccc2)CCO1 (stereo not given) | -14.4% | nt | -7.5% | 14.2% | nt
CNS(=O)(=O)c1cccc(C(=O)OCC(=O)c2cc(C)n(CC3CCCO3)c2C)c1 (stereo not given) | 14.4%[11.6 µM] | 12.6µM* | ? | 18.1% | ?
Fc1ccc(-c2cnn3c(-c4cccs4)ccnc23)cc1 | -3.5% | 10µM* | -8.6% | -27.0% | ?
